gsp antagonist – antagonists of gsp mutant (McCune-Albright syndrome); AID 624288; Potency, µM (top dose mostly 76.9 µM), for the others: top-dose activity change, negative = inhibition, hits mostly inhibitors; actives 0.4% (n = 340,000); gsp-mutant cells, cAMP HTRF, 30 min; calls by dose curve; cell line not stated here;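 note: intracellular cAMP measured with PDE inhibitor Ro 20-1724 present during compound exposure; potency is the fitted concentration of half-maximal effect; % is set by controls: 0 for no effect and ±100 for the full control effect; nearly all actives have a fitted effect of over 65% in size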
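HTRF cAMP read-out (cAMP-d2 plus anti-cAMP antibody-K in lysis buffer, 30 min RT). Before lysis, cells are exposed to compounds with […] for 30 min at 37C in DPBS containing Ca/Mg, BSA and Tween 20.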
TSHR antag – antagonists of human thyroid stimulating hormone receptor; P16473; TSHR-expressing cells, TSH-stimulated cAMP HTRF, 2 h; active compounds read low; activity change, negative = inhibition, % at 11.5 µM; actives 0.2% (n = 330,000); AID 504810;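 active = activity change below a set negative limit, meaning inhibition stronger than a set level, cut at about -70% in these data; inconclusive = activity change between two set negative limits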; note: % is set by controls: 0 for no effect and ±100 for the full control effect
Target sequence (P16473 whole entry, looked up): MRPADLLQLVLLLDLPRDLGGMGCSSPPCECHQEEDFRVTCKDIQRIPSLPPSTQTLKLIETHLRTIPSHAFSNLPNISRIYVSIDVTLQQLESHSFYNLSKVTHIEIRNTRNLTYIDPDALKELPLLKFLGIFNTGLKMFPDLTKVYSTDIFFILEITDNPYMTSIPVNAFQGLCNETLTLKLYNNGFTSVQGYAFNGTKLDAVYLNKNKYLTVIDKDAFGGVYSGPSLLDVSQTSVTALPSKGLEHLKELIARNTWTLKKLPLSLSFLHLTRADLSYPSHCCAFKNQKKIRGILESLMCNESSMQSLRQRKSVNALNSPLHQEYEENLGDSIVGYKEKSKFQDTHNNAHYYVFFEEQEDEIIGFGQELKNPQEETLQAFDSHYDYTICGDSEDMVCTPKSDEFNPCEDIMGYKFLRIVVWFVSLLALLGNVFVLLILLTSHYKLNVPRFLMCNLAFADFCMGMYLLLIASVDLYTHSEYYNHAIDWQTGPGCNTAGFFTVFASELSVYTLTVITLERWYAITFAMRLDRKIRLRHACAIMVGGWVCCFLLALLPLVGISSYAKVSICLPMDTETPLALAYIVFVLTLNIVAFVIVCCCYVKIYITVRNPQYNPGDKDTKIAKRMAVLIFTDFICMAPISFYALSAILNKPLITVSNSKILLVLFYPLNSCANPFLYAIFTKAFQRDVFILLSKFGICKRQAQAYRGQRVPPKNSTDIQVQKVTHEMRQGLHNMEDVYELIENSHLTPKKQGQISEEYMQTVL
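Inhibition of cAMP made by TSHR-expressing cells under TSH stimulation (4nM final, EC80; 2 h, 37 deg C) is quantified with a one-step lysis HTRF kit, anti-cAMP cryptate versus cAMP-d2.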
Pin1 inhibitor – blocks the human prolyl isomerase Pin1; Potency, µM (series often up to 115 µM), for the others: at the highest dose activity, negative = inhibition, most hits filed as inhibitors; Pin1 FP peptide displacement, HiFluor488, 10 min; actives 0.009% (n = 390,000); AID 504891; Q13526; active = well fitted inhibition curve with a large enough effect in the polarisation, with a control signal flat, not every such curve was filed as active; inconclusive = small, poorly fitted or top-dose-only effect, or effect the other way, or a change in a side signal; inactive = no such curve, though single readings can be large or run the other way; the % refers to the polarisation; note: potency is the fitted concentration of half-maximal effect; % is set by controls: 0 for no effect and ±100 for the full control effect
gsp ag – activates gsp, the McCune-Albright syndrome mutation; Potency, µM (top dose mostly 76.9 µM), without a hit: top-dose activation (cAMP increase), most hits filed as activators; actives 0.13% (n = 340,000); gsp mutant cells, cAMP HTRF, 30 min; active = well fitted activation curve with a large enough effect; inconclusive = small, poorly fitted or top-dose-only effect, or another doubt; inactive = no such curve, though single readings can be large or run the other way; cell line not stated here;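 note: phosphodiesterase inhibitor Ro 20-1724 added with compounds to block cAMP breakdown; potency is the fitted concentration of half-maximal effect; nearly all actives have a fitted effect of over 60% in size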
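Cells in DMEM/10% FBS with G418 were pretreated with compounds in DMSO plus […] (300 uM stock) for 30 min at 37C. cAMP was measured by HTRF (cAMP-d2 plus anti-cAMP antibody-K) after 30 min at room temperature.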
TCR activator – T cell receptor activation; Potency, µM (titrated, usually from 9.22 µM), for the others: at the top dose activation of IL-2 secretion, hits mostly activators; primary human leukocytes, anti-CD3, IL-2 HTRF, 48 h; 330,000 tested, under 10 active; active = well fitted activation curve with a large enough effect; inconclusive = small, poorly fitted or top-dose-only effect, or another doubt; inactive = no such curve, though single readings can be large or run the other way; note: % of control where 0% means no effect
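1) Mix primary human leukocytes, a-CD3 beads and compound. 2) Incubate 48 hr. 3) Add HTRF IL-2 reagents (a-IL-2-K, a-IL-2-d2).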
The depositor's hits bear a star; ? = inconclusive; · = no result shown; [ ] = another dose, or the depositor's remark. An excerpt weighted towards active compounds, which were near 0.63% of everything screened.

SMILES	gsp antagonist	TSHR antag	Pin1 inhibitor	gsp ag	TCR activator
COc1ccc(N(CC(=O)N/N=C/c2ccc(OC)cc2OC)S(=O)(=O)c2ccccc2)cc1	32µM*	3	6%	-5%	-2%
CC(=O)c1ccc(NC(=O)c2ccc3nc(-c4ccco4)c(-c4ccco4)nc3c2)cc1	-11%	-21	19µM*	-38%	-1%
COc1ccc(N(CC(=O)N/N=C/c2cc(OC)ccc2OC)S(=O)(=O)c2ccccc2)cc1	-12%	-3	9%	-2%	4%
O=C(Nc1cccc(Cl)c1)Nc1cccc(Cl)c1	35µM*	-15	?	16%	-4%[46.1 µM]
O=C(NNS(=O)(=O)c1ccc(F)cc1)c1ccc(O)cc1	7%	5	6%	?	-2%
O=C(Nc1ccc(C(=O)Oc2ccccc2)c(O)c1)c1ccccc1	?	-23	0%	-15%	4%
CN(C)S(=O)(=O)c1ccc(C(=O)OCC(=O)NC(=O)NC2CCCC2)cc1	-7%	8	-2%	5%	·
Cc1n[nH]c(=O)nc1NCc1ccccc1Cl	8%	13	1%	9%	1%
COc1ccc(NC(=O)c2nc(S(=O)(=O)Cc3cccc(C)c3)ncc2Cl)c(OC)c1	?	-80*	-4%	0%	-7%
CCS(=O)(=O)c1ccccc1C(=O)N1CCN(c2nc3ccccc3s2)CC1	·	·	-13%	·	·
CCC(C)Sc1cc(-c2nc3cc(C)ccn3c2NC2CCCCC2)ccc1OC (centres undefined)	32µM*	-15	?	?	11%
CCO[C@H]1OC(C(=O)N2CCN(Cc3ccc4c(c3)OCO4)CC2)=C[C@@H](C(C)(C)C)[C@@H]1CCCO	7.9µM*	1	0%	·	-1%
CN(C)c1ccc(N/C=C/C(=O)C(C)(C)C)cc1	35µM*	?	-5%	-3%	10%
CC(C)c1ccc(NC(=O)c2snc3ccc(Cl)cc23)cc1	28µM*	-11	9%	18%	1%[46.1 µM]
COc1cc2c(cc1OC)CN(CC(=O)Nc1ccc(F)cc1F)CC2	4%	11	-5%	?	-1%
NC(=O)CC(NC(=O)Cc1cccc2ccccc12)c1ccc(N2CCCCCCC2)c([N+](=O)[O-])c1 (centres undefined)	50µM*	1	-4%	-5%	0%
COC(=O)c1cc(NC(=O)Nc2cccc(Cl)c2)ccc1Cl	25µM*	-13	4%	-4%	2%
Cn1c(N)c(C(=O)COC(=O)CNC(=O)c2ccccc2)c(=O)n(C)c1=O	10%	-1	-2%	2%[15.4 µM]	2%
COc1ccccc1OCCCCCc1c(C)n[nH]c1C	35µM*	-9	2%	-13%	-2%
COc1cc(C(C(=O)NCc2ccccc2)N(C(=O)c2snc(C(N)=O)c2N)C2CCCC2)cc(OC)c1OC (centres undefined)	-11%	-108*	-4%	19%	1%
CC(=O)Nc1cccc(C(=O)NNC(=O)c2ccc(NS(=O)(=O)c3cccs3)cc2)c1	·	·	·	-69%	·
CC(C)(C)C(=O)NC(=S)NNC(=O)c1sc2ccccc2c1Cl	50µM*	-94*	-3%	-56%	-5%[46.1 µM]
OCCN(CCO)c1nc(-c2ccccc2)nc2c1oc1ccccc12	-15%	3	30%	23%	-6%
CCN(Cc1ccc2c(c1)OCCO2)C(=O)CSc1nc(C)nc2sc(C)c(C)c12	50µM*	-42	32%	-75%	9%
CCc1ccc(C2C(C#N)=C(N)SC(N)=C2C#N)cc1	-19%	-5	?	40µM*	-10%
Cc1ccc(Cl)cc1N1CCN(C(=O)C2CCN(S(=O)(=O)c3c(C)nn(C)c3C)CC2)CC1	40µM*	0	-7%	-5%[15.4 µM]	-2%
N#CC1=C(N)SC(N)=C(C#N)C1c1ccc(C(F)(F)F)cc1	·	5	·	·	·
CC1=C(C(=O)OCC(Cl)(Cl)Cl)N2C(=O)C(NC(=O)Cc3ccccc3)C2SC1 (centres undefined)	·	-77*	-1%	-12%[15.4 µM]	-4%
CN(CC(=O)Nc1ccc(F)cc1)C(=O)COC(=O)c1ccccc1	9%	9	1%	-2%[15.4 µM]	-4%

Screening results from PubChem.
